Source: the supplement of paper PMC12494721
Where a name gives a salt, the structure may show the parent alone.

Experiments:
Conditions in all cases: incubation time: 27 h, anaerobic, 37 °C;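 for the amine columns active = adjusted P below 0.05 in both replicates with a change the same way and a mean fold change under 0.8 or over 1.25; inactive = the rest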
[1] = system: Clostridium sporogenes DSM 1664; test: growth (OD595) fold change vs plate DMSO controls (fold change (ratio)); higher = more growth
Summary of the method: (§1)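 After 27 h at 37 °C under anaerobic conditions, 96-well cultures in mGAM were shaken and read at 595 nm. The readings were blank-subtracted, corrected for compound background using 20 µM compound solutions in water, and converted to OD with a calibration factor of 5. Growth is defined as the fold change over the median of DMSO controls on each plate. Fold changes above 1.5 were set to NA, and each value is the mean of 2 biological replicates.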

Escherichia coli IAI1 [2] = test: as above
Summary of the method: as §1

[3] = system: Klebsiella aerogenes DSM 30053; test: as above
Summary of the method: as §1

[4] = system: Ruminococcus gnavus DSM 108212; test: as above
Summary of the method: as §1

[5] = system: Klebsiella aerogenes DSM 30053; test: fold change of Histamine concentration vs plate DMSO controls (fold change (ratio)); higher = more amine produced, active = hit call of the paper (significant change in both replicates, either direction)
Summary of the method: (§2)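 Anaerobic mGAM cultures of four gut bacterial strains were grown at 37 °C for 27 h in 80 µL wells, starting at OD 0.1 before 1:1 dilution. Compounds were at 20 µM final (sweeteners 50 µM). Whole cultures were extracted with cold acetonitrile/methanol containing 0.1% formic acid and centrifuged. Amines were quantified by LC–triple-quadrupole MS (dynamic MRM) against external calibration curves and drift-corrected within batch. Each value is the fold change versus plate DMSO controls, averaged over 2 biological replicates.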

[6] = system: Clostridium sporogenes DSM 1664; test: fold change of Tryptamine concentration vs plate DMSO controls (fold change (ratio)); higher = more amine produced, active = hit call of the paper (significant change in both replicates, either direction)
Summary of the method: as §2

[7] = system: Ruminococcus gnavus DSM 108212; test: as above
Summary of the method: as §2

Escherichia coli IAI1 [8] = test: fold change of Putrescine concentration vs plate DMSO controls (fold change (ratio)); higher = more amine produced, active = hit call of the paper (significant change in both replicates, either direction)
Summary of the method: as §2

[9] = system: Klebsiella aerogenes DSM 30053; test: as above
Summary of the method: as §2

Escherichia coli IAI1 [10] = test: fold change of Cadaverine concentration vs plate DMSO controls (fold change (ratio)); higher = more amine produced, active = hit call of the paper (significant change in both replicates, either direction)
Summary of the method: as §2

[11] = system: Klebsiella aerogenes DSM 30053; test: as above
Summary of the method: as §2

[12] = system: Ruminococcus gnavus DSM 108212; test: fold change of 2-Phenylethylamine concentration vs plate DMSO controls (fold change (ratio)); higher = more amine produced, active = hit call of the paper (significant change in both replicates, either direction)
Summary of the method: as §2

Row | SMILES | growth [1] | growth (Escherichia coli IAI1 [2]) | growth [3] | growth [4] | fold change of Histamine concentration [5] | fold change of Tryptamine concentration [6] | fold change of Tryptamine concentration [7] | fold change of Putrescine concentration (Escherichia coli IAI1 [8]) | fold change of Putrescine concentration [9] | fold change of Cadaverine concentration (Escherichia coli IAI1 [10]) | fold change of Cadaverine concentration [11] | fold change of 2-Phenylethylamine concentration [12]
1 | Cc1ccc(S(=O)(=O)NC(=O)NN2CCCCCC2)cc1 [Tolazamide] (20 µM) | 0.935 | 1.09 | 1.04 | 1.19 | 0.975 (inactive) | 1.02 (inactive) | 1.14 (inactive) | 1.05 (inactive) | 0.974 (inactive) | 1.02 (inactive) | 1.02 (inactive) | 1.18 (inactive)
2 | CCOC(=O)[C@H](CCc1ccccc1)N[C@H]1CS[C@H](c2cccs2)CN(CC(=O)O)C1=O [Temocapril hydrochloride] (20 µM) | 1.1 | 1.05 | 1.08 | 1.05 | 0.959 (inactive) | 0.989 (inactive) | 0.991 (inactive) | 0.997 (inactive) | 1.03 (inactive) | 1.04 (inactive) | 1.01 (inactive) | 1.01 (inactive)
3 | CC(C)Cc1ccc(C(C)C(=O)OCc2ccccn2)cc1 (stereo not drawn) [Ibuprofen Piconol] (20 µM) | 0.967 | 1 | 0.98 | 1.13 | 1.01 (inactive) | 1.01 (inactive) | 1.1 (inactive) | 1 (inactive) | 1.01 (inactive) | 0.983 (inactive) | 0.996 (inactive) | 1.15 (inactive)
4 | Brc1c(NC2=NCCN2)ccc2nccnc12 [Brimonidine L-tartrate] (20 µM) | 0.988 | 1.06 | 0.999 | 1.03 | 0.928 (inactive) | 1.07 (inactive) | 0.885 (inactive) | 0.973 (inactive) | 0.971 (inactive) | 0.919 (inactive) | 1.06 (inactive) | 1.05 (inactive)
5 | CC(C)(C)c1ccc(C(=O)CCCN2CCC(OC(c3ccccc3)c3ccccc3)CC2)cc1 [Ebastine] (20 µM) | 1.13 | 1 | 1.01 | 0.852 | 1.02 (inactive) | 0.991 (inactive) | 0.856 (inactive) | 1.02 (inactive) | 1 (inactive) | 1.01 (inactive) | 0.983 (inactive) | 1.02 (inactive)
6 | CCN(CC)C(=O)c1ccc(O)c(OC)c1 [Ethamivan] (20 µM) | 1.12 | 1.02 | 1.05 | 0.873 | 0.973 (inactive) | 1.02 (inactive) | 1.04 (inactive) | 1.02 (inactive) | 1.02 (inactive) | 1.01 (inactive) | 1.01 (inactive) | 1.05 (inactive)
7 | CC(=O)O[C@H]1C[C@@H]2CC[C@@H]3[C@H](CC[C@@]4(C)[C@H]3C[C@H]([N+]3(C)CCCCC3)[C@@H]4OC(C)=O)[C@@]2(C)C[C@@H]1N1CCCCC1 [Vecuronium bromide] (20 µM) | 0.99 | 0.99 | 1.01 | 0.872 | 1.04 (inactive) | 1.01 (inactive) | 0.967 (inactive) | 0.872 (inactive) | 1 (inactive) | 0.992 (inactive) | 0.992 (inactive) | 1.03 (inactive)
8 | Cc1ncc(CO)c(CO)c1O [Pyridoxine hydrochloride] (20 µM) | 1.06 | 0.974 | 1.06 | 1.01 | 0.916 (inactive) | 1.05 (inactive) | 1.02 (inactive) | 0.925 (inactive) | 0.989 (inactive) | 1.06 (inactive) | 1.02 (inactive) | 1.01 (inactive)
9 | Cc1ccccc1N1C(=O)c2cc(S(N)(=O)=O)c(Cl)cc2NC1C (stereo not drawn) [Metolazone] (20 µM) | 1.14 | 0.984 | 1.02 | 1.07 | 1.04 (inactive) | 0.993 (inactive) | 1.03 (inactive) | 1.02 (inactive) | 0.995 (inactive) | 0.977 (inactive) | 0.993 (inactive) | 1.04 (inactive)
10 | NC(=O)C(c1ccccc1)(c1ccccc1)[C@@H]1CCN(CCc2ccc3c(c2)CCO3)C1 [Darifenacin hydrobromide] (20 µM) | 1.04 | 0.975 | 1.02 | 0.96 | 0.873 (inactive) | 1.19 (inactive) | 1.1 (inactive) | 0.943 (inactive) | 1.05 (inactive) | 0.961 (inactive) | 1.15 (inactive) | 1.25 (inactive)
11 | CCOC(=O)OC(C)OC1=C(C(=O)Nc2ccccn2)N(C)S(=O)(=O)c2ccccc21 (stereo not drawn) [Ampiroxicam] (20 µM) | 1.02 | 0.978 | 1.03 | 1.1 | 0.908 (inactive) | 0.998 (inactive) | 0.999 (inactive) | 0.976 (inactive) | 0.998 (inactive) | 0.983 (inactive) | 1.01 (inactive) | 0.99 (inactive)
12 | CC/C(=C(/CC)c1ccc(O)cc1)c1ccc(O)cc1 [Diethylstilbestrol] (20 µM) | 0.583 | 0.984 | 1 | 0.991 | 1.03 (inactive) | 0.432 (active) | 0.88 (inactive) | 1 (inactive) | 1.01 (inactive) | 1.02 (inactive) | 0.993 (inactive) | 0.865 (inactive)
13 | CC(C)CC(=O)N[C@H](C(=O)N[C@H](C(=O)N[C@@H](CC(C)C)[C@@H](O)CC(=O)N[C@@H](C)C(=O)N[C@@H](CC(C)C)[C@@H](O)CC(=O)O)C(C)C)C(C)C [Pepstatin A] (20 µM) | 1.1 | 1 | 1 | 1.06 | 1.02 (inactive) | 1.06 (inactive) | 1.05 (inactive) | 0.953 (inactive) | 1.01 (inactive) | 0.961 (inactive) | 0.999 (inactive) | 1.06 (inactive)
14 | Cc1c(O)cccc1C(=O)N[C@@H](CSc1ccccc1)[C@H](O)CN1C[C@H]2CCCC[C@H]2C[C@H]1C(=O)NC(C)(C)C [Nelfinavir mesylate] (20 µM) | 1.07 | 1.09 | 1.01 | 0.967 | 0.979 (inactive) | 0.96 (inactive) | 0.829 (inactive) | 1.05 (inactive) | 1.02 (inactive) | 1.01 (inactive) | 1 (inactive) | 0.894 (inactive)
15 | CS(=O)(=O)c1ccc([C@@H](O)[C@@H](CO)NC(=O)C(Cl)Cl)cc1 [Thiamphenicol] (20 µM) | 0.937 | 0.551 | 0.468 | 0.18 | 0.0658 (active) | 0.738 (active) | 0.141 (active) | 0.321 (active) | 0.426 (active) | 1.17 (inactive) | 0.957 (inactive) | 0.145 (active)
16 | O=C(O)c1cc(/N=N/c2ccc(S(=O)(=O)Nc3ccccn3)cc2)ccc1O [Sulfasalazine] (20 µM) | 0.986 | 1 | 1.05 | 0.978 | 0.971 (inactive) | 1.01 (inactive) | 1 (inactive) | 0.913 (inactive) | 0.995 (inactive) | 1.01 (inactive) | 1.01 (inactive) | 0.954 (inactive)
17 | O=C1NS(=O)(=O)c2ccccc21 [Saccharin] (50 µM) | 0.975 | 1.02 | 0.976 | 1.11 | 1.01 (inactive) | 1.02 (inactive) | 1 (inactive) | 1.05 (inactive) | 1.01 (inactive) | 1.06 (inactive) | 0.996 (inactive) | 1.02 (inactive)
18 | O=C(O)c1cc(-c2ccc(F)cc2F)ccc1O [Diflunisal] (20 µM) | 1.05 | 0.978 | 0.985 | 1.22 | 1.02 (inactive) | 1.01 (inactive) | 1.02 (inactive) | 1.07 (inactive) | 0.988 (inactive) | 1.02 (inactive) | 0.994 (inactive) | 1.1 (inactive)
19 | Cc1onc(-c2c(Cl)cccc2Cl)c1C(=O)N[C@@H]1C(=O)N2[C@@H]1SC(C)(C)[C@@H]2C(=O)O [Dicloxacillin sodium salt hydrate] (20 µM) | 0.000771 | 0.996 | 0.975 | 0.165 | 1.01 (inactive) | 0.0119 (active) | 0.05 (active) | 0.979 (inactive) | 1.01 (inactive) | 1.03 (inactive) | 0.994 (inactive) | 0.0548 (active)
20 | O=c1[nH]c(=O)n([C@H]2C[C@H](O)[C@@H](CO)O2)cc1I [Idoxuridine] (20 µM) | 0.856 | 1.02 | 1.04 | 0.871 | 1.03 (inactive) | 1.25 (active) | 1.05 (inactive) | 1.18 (inactive) | 1.02 (inactive) | 0.982 (inactive) | 1 (inactive) | 1.08 (inactive)
21 | CC[N+](CC)(CC)CCC(O)(c1ccccc1)C1CCCCC1 (stereo not drawn) [Tridihexethyl chloride] (20 µM) | 0.911 | 1 | 1.01 | 1.16 | 0.955 (inactive) | 1.17 (inactive) | 1.06 (inactive) | 0.812 (inactive) | 0.975 (inactive) | 0.857 (inactive) | 1.02 (inactive) | 1.03 (inactive)
22 | CN1CCC(=C2c3ccccc3C=Cc3ccccc32)CC1 [Cyproheptadine hydrochloride] (20 µM) | 0.683 | 1.01 | 0.98 | 1.15 | 1.03 (inactive) | 1.18 (inactive) | 0.98 (inactive) | 0.969 (inactive) | 0.996 (inactive) | 0.973 (inactive) | 0.999 (inactive) | 1 (inactive)
23 | CC(C)=CCC1C(=O)N(c2ccccc2)N(c2ccccc2)C1=O [Feprazone] (20 µM) | 1.07 | 0.999 | 1.01 | 1.04 | 0.971 (inactive) | 1.02 (inactive) | 1.01 (inactive) | 1.02 (inactive) | 1.02 (inactive) | 0.996 (inactive) | 1 (inactive) | 1.03 (inactive)
24 | CCOC(=O)C1=C[C@@H](OC(CC)CC)[C@H](NC(C)=O)[C@@H](N)C1 [Oseltamivir phosphate] (20 µM) | 0.866 | 0.987 | 1.01 | 1.01 | 1.03 (inactive) | 1.05 (inactive) | 1.03 (inactive) | 1.02 (inactive) | 1 (inactive) | 1.03 (inactive) | 1 (inactive) | 1.05 (inactive)
